CYP2C9 act: human CYP2C9 activators, primary screen, biochemical, luminescence | actives 1.4% (n = 96,000) | Cytochrome P450 2C9 (Homo sapiens), P11712 | activation factor at 5 µM | recombinant CYP2C9, luciferin-H conversion; active compounds read high; factor 1 = untreated enzyme, 0 = blocked;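 active = activation factor of 2 or more for CYP2C9 at a 5 µM dose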;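 note: 0 = sulfaphenazole-blocked wells and 1 = vehicle-only wells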
CYP2C19 inh: blockers of cytochrome P450 2C19 activity – biochemical, luminescence, ADME assay, primary screen; CYP2C19 Supersomes, luciferin-H EGE luminescence, 30 min; inhibition, % at 5 µM; actives 21% (n = 96,000);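 active = CYP2C19 inhibition above a set limit at 5 µM in the primary screen, cut at about 50% in these data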;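 note: plate controls were negative control wells for no effect and 2.5 mM tranylcypromine positive control for full effect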
Target sequence (P33261 whole entry, looked up): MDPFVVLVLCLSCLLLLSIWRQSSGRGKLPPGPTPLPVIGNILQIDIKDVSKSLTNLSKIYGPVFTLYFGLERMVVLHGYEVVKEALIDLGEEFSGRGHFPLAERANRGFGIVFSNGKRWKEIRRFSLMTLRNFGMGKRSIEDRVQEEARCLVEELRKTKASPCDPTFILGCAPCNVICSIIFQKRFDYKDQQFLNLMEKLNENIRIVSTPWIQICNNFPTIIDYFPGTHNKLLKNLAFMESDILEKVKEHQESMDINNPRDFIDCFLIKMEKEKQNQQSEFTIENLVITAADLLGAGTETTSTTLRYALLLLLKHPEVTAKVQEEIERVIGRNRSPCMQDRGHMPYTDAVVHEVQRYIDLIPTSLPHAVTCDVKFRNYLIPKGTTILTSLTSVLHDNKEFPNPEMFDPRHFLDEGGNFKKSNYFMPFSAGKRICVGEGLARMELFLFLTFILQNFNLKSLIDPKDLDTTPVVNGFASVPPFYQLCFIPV
CYP2C9 inhib: blockers of cytochrome P450 2C9 activity – biochemical, luminescence, ADME assay, primary screen | CYP2C9 Supersomes, luciferin-H conversion | actives 20% (n = 96,000) | AID 777, 2007 | inhibition, % at 5 µM;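 active = blocking of liver enzyme CYP2C9 beyond about 50% at 5 µM, limit read from the data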
CYP2C19 activ: human CYP2C19 activators, primary screen, biochemical, luminescence | Cytochrome P450 2C19 (Homo sapiens), P33261 | recombinant CYP2C19, luciferin-H EGE luminescence; active compounds read high; 0 = fully inhibited enzyme, 1 = untreated enzyme | activation factor at 5 µM | 96,000 tested, under 10 active | AID 1025, 2008;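 active = activation factor of at least 2 at 5 µM in the primary screen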;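 note: 0 = wells with 2.5 mM tranylcypromine and 1 = vehicle-only wells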
PostGolgi yeast: phenotypic screen on post-Golgi transport, primary screen; actives 0.9% (n = 98,000); AID 739, 2007; inhibition, % at 10 µM; post-Golgi transport phenotypic cell assay;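 note: yeast cells grown in 1536-well plates; yeast grown about 18 h at 30C before absorbance read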
PostGolgi ctrl: growth inhibition of yeast control strain, primary screen, counter-screen for post-Golgi transport modulator project. efflux-deficient yeast background strain, growth absorbance A615, 16 h. actives 5% (n = 98,000). inhibition, % at 10 µM. AID 738, 2007
* hit, by the source's call; . = not tested or not shown. Rows were chosen to be rich in hits. Some 32% of all compounds tested hit in one or more screens of this group. Cut-off read from the data, not from the text of the source, unless noted: active = inhibition above about 30%; inactive = the rest.

SMILES	CYP2C9 act	CYP2C19 inh	CYP2C9 inhib	CYP2C19 activ	PostGolgi yeast	PostGolgi ctrl
O=C(NCc1ccc(OC(F)(F)F)cc1)C1CC(c2ccccc2[N+](=O)[O-])=NO1 (stereo not given)	3.1*	23.0	-212.6	0.8	-0.3	18.1
Cn1c(SCC(=O)N2CCc3ccccc32)nc2cccnc21	0.6	82.3*	36.7	0.2	3.5	1.3
CN1C(=O)c2ccc(C(=O)NC3CCCCC3)cc2C1=O	0.9	10.1	11.6	0.9	-8.5	8.3
CCN(CC)CCN1C(=O)c2oc3ccccc3c(=O)c2C1c1cccc(Br)c1 (stereo not given)	0.6	36.6	41.1	0.6	-7.6	-6.7
O=C(CSCc1c(Cl)cccc1Cl)Nc1ccccc1C(=O)N1CCOCC1	0.1	47.6	92.0*	0.5	-2.9	3.1
Cc1ccc(C)c(OCC(O)CN2CCCCC2C)c1 (stereo not given)	1.1	52.7*	-9.8	0.5	1.1	13.7
Cc1nonc1NC(=O)OC1CCCCC1	1	16.6	2.7	0.8	9.2	1.8
CCCCOC(=O)CCc1nc2ccccc2[nH]c1=O	0.7	73.4*	30.7	0.3	1.9	13.8
CCOCC(=O)Nc1nnc(SCCOC)s1	0.5	1.2	51.0*	1	3.8	7.4
CC(/C=N/N1CCN(c2ccccc2)CC1)=C\c1ccco1	0.8	56.3*	22.6	0.4	-17.7	29.8
COc1ccc(OC)c(NC(=O)c2ccc(-n3cccn3)nc2)c1	1.3	3.2	-25.0	1	26.7	4.0
CCCn1nc(NC(=O)CC(C)C)c2cc3ccccc3nc21	0.7	11.5	28.0	0.9	4.2	5.4
COc1ccc(C(CNC(=O)C2CC(=O)N(Cc3ccc(C)cc3)C2)N(C)C)cc1 (stereo not given)	0.8	29.3	21.2	0.7	0.8	-2.4
O=C(CSC1CC(=O)N(CC(c2ccccc2)c2ccccc2)C1=O)Nc1ccc(Cl)cc1 (stereo not given)	0.1	53.4*	85.3*	0.5	11.1	41.5*
CCc1ccc2[nH]c(=O)c(CN(Cc3ccccc3)Cc3nnnn3Cc3ccco3)cc2c1	0.9	11.6	5.0	0.9	4.6	13.4
COc1cccc(C2C3(C#N)C(N)=NC(OC)(OC)C23C#N)c1 (stereo not given)	1.1	26.9	-5.3	0.7	-4.7	9.4
CC(NS(=O)(=O)c1ccccc1)C(N)=O (stereo not given)	1.2	-5.0	-23.0	1.1	2.6	11.3
O=C(COC(=O)CNC(=O)c1ccco1)Nc1ccc(Cl)cn1	0.5	53.5*	47.8	0.5	-3.5	11.5
O=C(NCc1cccnc1)C1CCCCN1S(=O)(=O)c1ccc(F)cc1 (stereo not given)	0.7	80.1*	29.3	0.2	1.1	14.6
O=C(c1cc2c(s1)-c1ccccc1S(=O)(=O)C2)N1CCN(Cc2ccccc2)CC1	0.7	42.8	32.9	0.6	-3.5	10.7
Cc1cc(C)cc(NC(=O)Cn2c(=O)oc3cc(S(=O)(=O)N4CC(C)CC(C)C4)ccc32)c1 (stereo not given)	0.4	31.3	56.1*	0.7	9.5	12.4
Cc1ccc(-c2cn3c(=O)cc(C)[nH]c3n2)cc1	0.8	19.8	15.3	0.8	-7.2	-1.3
CC1=NOC(=O)/C1=C\c1ccc(-c2cccc(Cl)c2)o1	1	14.6	3.6	0.9	7.3	4.1
Cc1nc(NNC(=O)c2ccc([N+](=O)[O-])cc2)cc(-c2ccccc2)n1	0.5	14.3	47.6	0.9	-0.2	14.4
COCCn1nnnc1C(c1cc(OC)ccc1OC)N1CCc2ccccc2C1 (stereo not given)	0.7	59.2*	29.4	0.4	-1.6	6.7
SMILES	CYP2C9 act	CYP2C19 inh	CYP2C9 inhib	CYP2C19 activ	PostGolgi yeast	PostGolgi ctrl
O=C1C2C3C=CC(C3)C2C(=O)N1CNc1ccccc1 (stereo not given)	1.4	-10.6	-43.0	1.1	7.0	20.0
CC(Cl)C(=O)Nc1ncc(C(F)(F)F)cc1Cl (stereo not given)	0.9	-19.9	10.1	1.2	5.8	1.2
CC(C)(C)C(=O)C(Oc1cccc2nonc12)n1cncn1 (stereo not given)	1	12.0	-2.9	0.9	46.4*	17.4
COc1ccc(NC(=O)CN2CCC3(O)CCCCC3C2c2ccccc2OC)cc1 (stereo not given)	0.1	73.7*	90.8*	0.3	9.8	9.7
CCOC(=O)N1CCN(C(=O)CCCn2c(=O)[nH]c3ccccc3c2=O)CC1	0.9	-0.8	5.6	1	6.2	0.1
CCOC(=O)C(NCc1ccccc1OC)(NC(C)=O)C(F)(F)F (stereo not given)	1.1	3.4	-11.6	1	-3.8	16.3
CC1=C(C(=O)NCc2ccccc2)C(c2ccccc2OCC(N)=O)NC(=O)N1 (stereo not given)	0.5	-5.5	45.3	1.1	-2.0	-3.7
CCOC(=O)Nc1ccc2ncn(C)c(=O)c2c1	0.9	2.2	5.9	1	-3.6	7.5
Cc1cc2ncn(/N=C/c3ccc([N+](=O)[O-])o3)c2cc1C	0.7	12.3	34.1	0.9	7.1	51.5*
O=[N+]([O-])c1cccc(C(=Nc2cccc(Cl)c2)NO)c1	0.1	90.7*	86.9*	0.1	-10.2	7.0
CCC1(C)Cc2ccccc2-c2nc(NCCCO)n(-c3ccccc3)c(=O)c21 (stereo not given)	0.8	51.1*	24.9	0.5	2.6	15.6
Cc1cc(NS(=O)(=O)c2ccccc2)c(C)c(Cl)c1O	2.8*	99.1*	-181.7	0	12.7	19.4
O=C(NC1CCCCC1)C(c1ccccc1)N(C(=O)c1cccs1)c1ccc2c(c1)OCO2 (stereo not given)	0.7	8.9	32.2	0.9	3.4	15.4
Cc1ccc(OC(=O)c2ccc(C)c(C)c2)cn1	0.7	10.0	27.6	0.9	1.3	-0.6
CCc1ccc(NC(=O)N(Cc2cccnc2)Cc2ccco2)cc1	0.1	97.8*	87.1*	0	-0.2	-1.6
COc1ccc(N2CCN(C(=O)Cc3ccc(-n4c(=O)[nH]c5ccccc5c4=O)cc3)CC2)cc1	.	.	.	.	0.3	1.9
Cc1nc2ccc(S(=O)(=O)N(C)CC(=O)N3CCc4ccccc4C3)cc2s1	0.6	39.1	44.9	0.6	1.4	10.5
Cc1csc2nc(CCNS(=O)(=O)c3cccs3)cn12	1.2	70.1*	-20.9	0.3	-1.8	0.1
